# From the supplement of paper PMC4466140
# B1: unnamed (peptide)
# chain: SAPDIPPRSPNRNAH
# Biological target: ScBbc1
# Assay: SPOT peptide array binding signal intensity (averaged, normalized) (arbitrary units (background-subtracted, floor 0; scale differs between SH3 domains)); higher = stronger binding of the SH3 domain to the peptide
# In short: (§1)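 E. coli BL21(DE3) was used to express GST-fused SH3 domains from four yeast species, which were then purified on glutathione Sepharose. These were incubated at 10 μg/ml in TBS-based blocking buffer overnight at 4°C on cellulose membranes carrying synthetic 15-mer peptides, in which cysteines were replaced by serines. Binding signal is the replicate average of normalized, background-subtracted spot intensity, in arbitrary units that differ between domains.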
row,Binder,SPOT peptide array binding signal intensity
1,B1,35.8

# Biological target: ScBem1-D1
# Assay: as above
# In short: as §1
row,Binder,SPOT peptide array binding signal intensity
1,B1,≤ 0

# Biological target: ScBzz1-D1
# Assay: as above
# In short: as §1
row,Binder,SPOT peptide array binding signal intensity
1,B1,≤ 0

# Biological target: ScBzz1-D2
# Assay: as above
# In short: as §1
row,Binder,SPOT peptide array binding signal intensity
1,B1,≤ 0

# Biological target: ScCyk3
# Assay: as above
# In short: as §1
row,Binder,SPOT peptide array binding signal intensity
1,B1,≤ 0

# Biological target: ScFus1
# Assay: as above
# In short: as §1
row,Binder,SPOT peptide array binding signal intensity
1,B1,≤ 0

# Biological target: ScHof1
# Assay: as above
# In short: as §1
row,Binder,SPOT peptide array binding signal intensity
1,B1,≤ 0

# Biological target: ScHse1
# Assay: as above
# In short: as §1
row,Binder,SPOT peptide array binding signal intensity
1,B1,17.5

# Biological target: ScLsb1
# Assay: as above
# In short: as §1
row,Binder,SPOT peptide array binding signal intensity
1,B1,763

# Biological target: ScLsb2
# Assay: as above
# In short: as §1
row,Binder,SPOT peptide array binding signal intensity
1,B1,1090

# Biological target: ScLsb3
# Assay: as above
# In short: as §1
row,Binder,SPOT peptide array binding signal intensity
1,B1,5380

# Biological target: ScLsb4
# Assay: as above
# In short: as §1
row,Binder,SPOT peptide array binding signal intensity
1,B1,936

# Biological target: ScMyo3
# Assay: as above
# In short: as §1
row,Binder,SPOT peptide array binding signal intensity
1,B1,≤ 0

# Biological target: ScMyo5
# Assay: as above
# In short: as §1
row,Binder,SPOT peptide array binding signal intensity
1,B1,≤ 0

# Biological target: ScNbp2
# Assay: as above
# In short: as §1
row,Binder,SPOT peptide array binding signal intensity
1,B1,57

# Biological target: ScPex13
# Assay: as above
# In short: as §1
row,Binder,SPOT peptide array binding signal intensity
1,B1,130

# Biological target: ScRvs167
# Assay: as above
# In short: as §1
row,Binder,SPOT peptide array binding signal intensity
1,B1,1360

# Biological target: ScSho1
# Assay: as above
# In short: as §1
row,Binder,SPOT peptide array binding signal intensity
1,B1,13.5

# Biological target: ScSla1-D1-D2
# Assay: as above
# In short: as §1
row,Binder,SPOT peptide array binding signal intensity
1,B1,134

# Biological target: ScSla1-D3
# Assay: as above
# In short: as §1
row,Binder,SPOT peptide array binding signal intensity
1,B1,≤ 0

# Biological target: SpAbp1-D1
# Assay: as above
# In short: as §1
row,Binder,SPOT peptide array binding signal intensity
1,B1,≤ 0

# Biological target: SpBbc1
# Assay: as above
# In short: as §1
row,Binder,SPOT peptide array binding signal intensity
1,B1,3.5

# Biological target: SpBzz1-D1
# Assay: as above
# In short: as §1
row,Binder,SPOT peptide array binding signal intensity
1,B1,≤ 0

# Biological target: SpBzz1-D2
# Assay: as above
# In short: as §1
row,Binder,SPOT peptide array binding signal intensity
1,B1,≤ 0

# Biological target: SpCyk3
# Assay: as above
# In short: as §1
row,Binder,SPOT peptide array binding signal intensity
1,B1,≤ 0

# Biological target: SpHof1
# Assay: as above
# In short: as §1
row,Binder,SPOT peptide array binding signal intensity
1,B1,0.75

# Biological target: SpHof1-2
# Assay: as above
# In short: as §1
row,Binder,SPOT peptide array binding signal intensity
1,B1,≤ 0

# Biological target: SpHof1-3
# Assay: as above
# In short: as §1
row,Binder,SPOT peptide array binding signal intensity
1,B1,1

# Biological target: SpHse1
# Assay: as above
# In short: as §1
row,Binder,SPOT peptide array binding signal intensity
1,B1,12

# Biological target: SpLsb1
# Assay: as above
# In short: as §1
row,Binder,SPOT peptide array binding signal intensity
1,B1,540

# Biological target: SpLsb4
# Assay: as above
# In short: as §1
row,Binder,SPOT peptide array binding signal intensity
1,B1,6620

# Biological target: SpMyo1
# Assay: as above
# In short: as §1
row,Binder,SPOT peptide array binding signal intensity
1,B1,≤ 0

# Biological target: SpNbp2
# Assay: as above
# In short: as §1
row,Binder,SPOT peptide array binding signal intensity
1,B1,59.5

# Biological target: SpPex13
# Assay: as above
# In short: as §1
row,Binder,SPOT peptide array binding signal intensity
1,B1,≤ 0

# Biological target: SpRvs167
# Assay: as above
# In short: as §1
row,Binder,SPOT peptide array binding signal intensity
1,B1,1600

# Biological target: SpSla1-D1-D2
# Assay: as above
# In short: as §1
row,Binder,SPOT peptide array binding signal intensity
1,B1,≤ 0

# Biological target: SpSla1-D3
# Assay: as above
# In short: as §1
row,Binder,SPOT peptide array binding signal intensity
1,B1,≤ 0
